Screening results from PubChem BioAssay.
A selection: hits, their analogues and other compounds. The true share with any hit is near 0.27%.
TRPV1 potentiator – enhances activation of the human vanilloid receptor TRPV1 | Q8NER1 | TRPV1-expressing cells, Fluo-8 calcium influx, capsaicin EC20 potentiation | potentiation, % at 8.33 µM | 0.02% of 320,000 active | AID 540277; in the data active means potentiation above about 80%; inconclusive means between about 30% and that limit
Target sequence (Q8NER1 whole entry, looked up): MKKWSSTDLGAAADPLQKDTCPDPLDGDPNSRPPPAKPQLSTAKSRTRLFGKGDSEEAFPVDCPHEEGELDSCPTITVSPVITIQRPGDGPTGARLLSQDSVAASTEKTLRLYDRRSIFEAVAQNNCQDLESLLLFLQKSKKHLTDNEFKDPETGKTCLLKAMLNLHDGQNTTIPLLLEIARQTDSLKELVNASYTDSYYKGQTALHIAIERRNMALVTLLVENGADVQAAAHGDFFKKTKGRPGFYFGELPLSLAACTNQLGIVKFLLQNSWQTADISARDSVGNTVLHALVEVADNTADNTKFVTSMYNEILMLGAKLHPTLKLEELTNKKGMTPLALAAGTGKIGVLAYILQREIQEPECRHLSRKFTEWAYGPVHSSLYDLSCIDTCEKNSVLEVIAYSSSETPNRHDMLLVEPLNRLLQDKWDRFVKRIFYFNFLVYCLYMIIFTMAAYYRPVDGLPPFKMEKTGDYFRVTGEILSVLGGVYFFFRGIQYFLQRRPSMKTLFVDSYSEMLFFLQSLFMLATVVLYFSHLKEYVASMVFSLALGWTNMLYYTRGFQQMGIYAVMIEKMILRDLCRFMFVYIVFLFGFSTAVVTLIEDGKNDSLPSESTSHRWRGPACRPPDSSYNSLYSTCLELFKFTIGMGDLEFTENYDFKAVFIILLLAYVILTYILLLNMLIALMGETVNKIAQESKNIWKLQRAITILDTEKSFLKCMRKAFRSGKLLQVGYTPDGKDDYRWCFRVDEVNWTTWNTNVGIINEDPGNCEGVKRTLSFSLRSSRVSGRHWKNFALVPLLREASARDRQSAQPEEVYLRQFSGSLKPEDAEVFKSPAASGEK
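Fluo-8 calcium influx in TRPV1-expressing cells, kinetic read (ex 480/em 520 nm). Compound added and read 3 min for agonist activity, followed by capsaicin at EC20 final and 2 min further read for enhancement.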
TRPML1 agonist – human mucolipin-1 channel agonism; AID 624414; TRPML1-expressing cells, Ca2+ dye fluorescence, FDSS; Q9GZU1; activation, % (no concentration beside the values); 0.12% of 410,000 active; in the data active means activation above about 50%; inconclusive means mostly about 30% to 49%
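TRPML1-DL cells, Tet-induced overnight (~16 h, 37 degrees C), loaded 45-90 min at room temperature with Ca8 no-wash calcium dye plus quencher. FDSS fluorescence: 10 s baseline, compound pin-transfer, 110 s agonist read, then EC80 54-4 (4uM final) and 110 s antagonist read.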
TRPML1 inh – human mucolipin-1 channel inhibition | 0.02% of 390,000 active | activity change, negative = inhibition, % (concentration not given with the values) | AID 624415 | TRPML1-inducible cells, Ca2+ dye fluorescence, FDSS; hits give low values; inhibition of EC80 agonist-evoked calcium signal; in the data active means activity change below about -50%; inconclusive means between about -30% and that limit;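 further: stimulus is agonist 54-4 at its EC80 concentration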
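Calcium fluorescence in TRPML1-DL cells induced overnight with Tet: a 110 s read after compound pin addition, then a 110 s antagonist read after challenge with 54-4 at 4 uM final (EC80).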
TRPV1 ag – human TRPV1 agonism; Q8NER1; 0.19% of 320,000 active; activation, % at 8.33 µM; AID 540275; TRPV1-expressing cells, Fluo-8 calcium influx, agonist mode; in the data active means activation above about 80%; inconclusive means between about 30% and that limit
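Cells expressing TRPV1 were dye-loaded with Fluo-8 and read kinetically: 10 s baseline, 3 min after compound (agonist portion), then 2 min after EC20 capsaicin (allosteric enhancer portion). Calcium-bound dye fluorescence at 480/520 nm.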
Each line names hits and unclear results; the compound was inactive in the other large screens.

COc1cccc(C2C(C(=O)Nc3ccc(Cl)cc3)=C(C)Nc3c(C(=O)Nc4ccccc4)cnn32)c1OC (centres undefined)	none (no result: TRPV1 potentiator, TRPV1 ag)
C/C(=N\Nc1ncnc2sc(C)c(C)c12)c1ccccn1	TRPML1 agonist 58, TRPV1 ag 88
O=C(N1CCOCC1)N1CCN(c2ccccc2F)CC1	TRPV1 ag 83
O=c1oc2c3c4c(cc2c(C(F)(F)F)c1CCN1CCOCC1)CCCN4CCC3	TRPV1 potentiator inconclusive, TRPML1 agonist 91
COc1ccc(NC2c3ccccc3C(=O)N2Cc2ccc3c(c2)OCO3)cc1 (centres undefined)	TRPV1 ag 102
C[n+]1ccc(C(c2c[nH]c3ccccc23)c2cc[n+](C)c3ccccc23)c2ccccc21	none (no result: TRPV1 potentiator, TRPML1 inh, TRPV1 ag)
Cc1cc(N/N=C/c2ccccc2)nc(N2CCOCC2)n1	TRPV1 ag 86
O=C(NCc1ccncc1)c1ccc(Oc2ccccc2)cc1	TRPV1 ag 91
COc1cccc(/C=C2\Sc3ccc(C(=O)NCc4cccnc4)cc3N(C)C2=O)c1	TRPV1 ag inconclusive
O=C(c1cnn2c(C(F)F)cc(-c3ccccc3)nc12)N1CCc2ccccc2C1	TRPML1 agonist 58
Cc1ccc(Nc2ncnc3sc(C)c(C)c23)cc1	TRPV1 ag 87
O=C(Nc1ccc(C2SCCS2)cc1)c1ccccc1	TRPV1 ag 86
COc1ccc(C)cc1N(C(=O)c1snc(C(N)=O)c1N)C(C(=O)NC1CCCC1)c1ccc(F)cc1 (centres undefined)	TRPV1 ag 99
O=C(NCCNC(=O)c1ccccc1)c1ccccc1	none
CCOc1ccccc1NC(=O)N1CCc2cc(S(=O)(=O)N3CCC(C)CC3)ccc21	none (no result: TRPV1 potentiator, TRPV1 ag)
COc1ccc(C(=O)N2CCC(C(=O)Nc3ccccc3Cl)CC2)cc1	none (no result: TRPV1 potentiator, TRPV1 ag)
COC(=O)c1cn(NC(=O)c2ccc(OC)c(OC)c2)c(=O)c2ccccc12	TRPV1 potentiator inconclusive
Cc1nc2ccccc2c(=O)n1NC(=O)C1CCC(C(C)(C)C)CC1 (centres undefined)	TRPV1 ag 82
O=[N+]([O-])c1ccc(O/N=[N+](\[O-])N2CCN(c3ccccc3)CC2)c([N+](=O)[O-])c1	none (no result: TRPV1 potentiator, TRPV1 ag)
N#Cc1c(N)n(-c2cccc(Cl)c2)c2nc3ccccc3nc12	none (no result: TRPV1 potentiator, TRPV1 ag)
C=Cc1ccc(Cn2c(C(=O)O)c(CNCc3ccc(F)cc3)c3ccc(C)cc32)cc1	none (no result: TRPV1 potentiator, TRPV1 ag)
O=C(O)c1ccccc1-c1c2cc(I)c(=O)c(I)c-2oc2c(I)c(O)c(I)cc12	TRPML1 agonist 177, TRPML1 inh -90 (no result: TRPV1 potentiator, TRPV1 ag)
O=C1OC(c2ccccc2)=C/C1=C/N1CCCCC1	TRPV1 ag 81
Cc1ccc2c(c1)N(C(=O)CCC(=O)NCc1cccs1)CC(C)O2 (centres undefined)	none (no result: TRPV1 potentiator, TRPV1 ag)
O=C(CN1CCN(c2ccccc2F)CC1)NCc1ccc(Cl)cc1	TRPV1 ag inconclusive
CCOC(=O)c1cc([N+](=O)[O-])sc1NC(=O)c1ccc(S(=O)(=O)N2CC3(C)CC2CC(C)(C)C3)cc1 (centres undefined)	TRPML1 agonist 60, TRPML1 inh inconclusive
COC(=O)c1cc2sc(C)cc2n1Cc1ccc(F)cc1Cl	none (no result: TRPV1 potentiator, TRPV1 ag)
O=C(Nc1ccccc1Cl)c1ccccc1Oc1ccc(C(F)(F)F)cc1[N+](=O)[O-]	TRPML1 agonist 55
Cc1cc(C(F)F)n2ncc(C(=O)N3CCc4ccccc4C3)c2n1	none
COc1ccc(-c2nnc(SCC(=O)N3CCc4ccccc43)o2)cc1OC	none (no result: TRPV1 potentiator, TRPV1 ag)
CCC1(C)CC(=O)c2c(ccc3oc(C(=O)NCc4ccccc4)c(C)c23)O1 (centres undefined)	TRPML1 agonist 50 (no result: TRPV1 potentiator, TRPV1 ag)
Cc1cnc(NC(=O)c2cc3c(s2)CCCC3)s1	TRPV1 ag 89
CCN1C(=O)[C@@H]2[C@H](C1=O)[C@@H]1C(=O)Nc3ccccc3C(=O)N1[C@@H]2c1ccc(Br)cc1	TRPV1 potentiator 106
Cc1cc(C)n(-c2nc(C)c(C)c(=O)n2CC(=O)Nc2ccc([N+](=O)[O-])cc2)n1	none (no result: TRPV1 potentiator, TRPV1 ag)
O=C(c1ccccc1Oc1ccc(C(F)(F)F)cc1[N+](=O)[O-])N1CCOCC1	TRPV1 potentiator inconclusive
CC(C)(C)n1ncc2c(=O)n(Cc3c(Cl)cccc3Cl)cnc21	none (no result: TRPV1 potentiator, TRPV1 ag)
COC(=O)c1c(-c2ccc(Cl)cc2)noc1N1CCN(c2ccc(C)cc2C)CC1	none (no result: TRPV1 potentiator, TRPV1 ag)
CC1CCCN(c2ccc(C(=O)Nc3cccnc3)cc2[N+](=O)[O-])C1 (centres undefined)	TRPV1 ag 87
Cc1sc2ncnc(N/N=C/c3cccc(O)c3)c2c1C	none
Cc1c(Cl)cccc1NC(=O)Nc1nnc(N2CCCCCC2)s1	none (no result: TRPV1 potentiator, TRPV1 ag)
Cc1cccc(N2CCN(CC(=O)NCc3ccc(Cl)cc3)CC2)c1C	TRPV1 ag 83
N=c1oc2c3c4c(cc2cc1C(=O)Nc1ccccc1)CCCN4CCC3	TRPV1 ag 84
CCCCc1ccc(NC(=S)N2CCC(O)CC2)cc1	TRPV1 ag 85
CCCCC(=O)N1C/C=C\C(c2ccc(OC)cc2)N(Cc2ccc(F)cc2)C(=O)C1Cc1ccccc1 (centres undefined)	none (no result: TRPV1 potentiator, TRPV1 ag)
COC(=O)C(C)Sc1nnc2cc(C)c3cc(C)cc(C)c3n12 (centres undefined)	none (no result: TRPV1 potentiator, TRPV1 ag)
CN1C(=O)/C(=C/c2cccc(Cl)c2)Sc2ccc(C(=O)NCc3cccnc3)cc21	TRPV1 potentiator 82
CCCCCCCCCCCCCCCC[n+]1ccc(C)c2ccccc21	none (no result: TRPV1 potentiator, TRPML1 inh, TRPV1 ag)
Cc1ccc(CCNC(=O)c2ccc(CNS(=O)(=O)c3ccc(F)cc3)cc2)cc1	none (no result: TRPV1 potentiator, TRPV1 ag)
CC(C)(C)n1ncc2c(=O)n(Cc3ccc(Cl)c(F)c3)cnc21	none (no result: TRPV1 potentiator, TRPV1 ag)
COc1ccc(-c2nnc(SCC(=O)Oc3cc(C)ccc3C)o2)cc1	none (no result: TRPV1 potentiator, TRPV1 ag)
CCOC(=O)c1c(NC(=O)COC(=O)c2ccccn2)sc(C(=O)N(C)C)c1C	TRPV1 potentiator 103
CC(C)CCC1(CCNC(=O)c2cccs2)CCOC(C)(C)C1 (centres undefined)	TRPV1 ag 83
O=C(N/C=C/c1ccccc1)c1ccccc1	TRPV1 ag 83
CNC(=O)Nc1ccc(C2SCCS2)cc1	none
COC(=O)c1cn(NC(=O)c2ccc3c(c2)OCO3)c(=O)c2ccccc12	TRPV1 ag 80
O=C1/C(=C\c2cc(Cl)c(O)c(Cl)c2)SC(=S)N1Cc1ccccc1	TRPML1 agonist 109
CN([C@@H](C(=O)OC(C)(C)C)c1ccccc1)S(=O)(=O)c1cccc(S(=O)(=O)N(C)[C@@H](C(=O)OC(C)(C)C)c2ccccc2)c1	TRPML1 agonist 71
COc1ccc2c(n1)Sc1nc3ccccc3nc1N2	TRPML1 agonist 82, TRPV1 ag 110
CC(=O)c1cc(-c2ccc(F)cc2)n(CCC(=O)Nc2cccnc2)c1C	TRPV1 ag 81
Cc1ccc(Nc2nnc(-c3cc4c(ccc5ccccc54)oc3=O)s2)cc1	none (no result: TRPV1 potentiator, TRPV1 ag)
Cc1nc2ccccc2c(=O)n1NC(=O)C1CC1C (centres undefined)	none
CN1C(=O)[C@@H]2[C@H](C1=O)[C@@H]1C(=O)Nc3ccccc3C(=O)N1[C@@H]2c1ccc(Br)cc1	none
COc1ccc(/C=C2/SC(=S)N(Cc3ccccc3)C2=O)cc1O	none (no result: TRPML1 agonist, TRPML1 inh)
O=C(Nc1ccccc1F)c1ccc2c(Cl)c3c(nc2c1)CCC3	none (no result: TRPV1 potentiator, TRPV1 ag)
